Results on 38 molecules are retold here after PubChem BioAssay (NCI).

The structures appear in SMILES notation. This is part of a sample that, as a whole, favours compounds with a hit. Of some 83,000 tested, about 20% had one in any assay.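 Cells were grown in 96-well plates and exposed to the test compound at a single concentration for 48 hours; results are reported as percent growth, with values below 10 considered active.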 A number with no mark means an inactive call. The source made the active and inactive calls.

The first assay concerns U251 CNS. The assay is described as follows: NCI-60 one-dose screen, 48 h (100 = growth as untreated, 0 = no growth, -100 = all killed). To be noted: 10 µM unless noted.
Take `COC(=O)[C@]12CC[C@@H](C)[C@H](C)[C@@H]1C1=CC[C@@H]3[C@@]4(C)C(C=O)=C[C@@](C)(COC(C)=O)[C@@H]4[C@H](O)C[C@@]3(C)[C@]1(C)CC2`: the growth was -46.7% (active).
Turning to `CCc1c2c(nc3ccc(OC(=O)OCc4ccc(B5OC(C)(C)C(C)(C)O5)cc4)cc13)-c1cc3c(c(=O)n1C2)COC(=O)[C@]3(O)CC`, the growth is -57.2% (active).
Same read-out and setting: then `N#Cc1c(N2CCNCC2)nc2sc3cc(Cl)c(Cl)cc3n2c1=N`, with 107%.
As to `Cc1ccc(/C=C/c2c(C(=O)/C=C/c3ccc(C(F)(F)F)cc3)c(C)nc3ccccc23)cc1`, the growth was -70.7% (active).
Take `COc1ccc2c(c1)[nH]c(=O)c1c3cccnc3cn21`: the growth is 15.6%.
Consider `COc1ccc2c(c1)C(=O)/C(=C/c1cccc(OCC(=O)Nc3nc(C)c(C)s3)c1)O2`, for which the growth is 0% (active).
Consider `COc1cccc(-c2nn(-c3ccccc3)cc2-c2ccnc(NCCNC(=O)c3ccccc3)c2)c1`, for which the growth is 47.9%.
With `COC(=O)/C=C1\S/C(=N\NS(=O)(=O)c2ccc(C)cc2)N(c2ccccc2)C1=O`, the growth is 102%.
As to `Cc1ccc(-c2cc3c(cc2O)C2CCCCC2(N2CCOCC2)O3)cc1` (stereo unspecified), the growth was 98.6%.
As for `CCOc1ccccc1-c1cc(-c2cccs2)c(C#N)c(=O)[nH]1`, the growth was 88.6%.
`N#Cc1nc(C#N)c(Sc2ccccc2)c(Sc2ccccc2)c1Sc1ccccc1`: the growth is -81.9% (active).
Same read-out and setting: then `CCN1CCN(c2cc(C)nc(NCc3cc(Nc4ccnc5cc(Cl)ccc45)ccc3F)n2)CC1`, with 59.8%; and `Cn1ccc2c(c1=O)C(=O)c1nccc3c1c-2nc1ccccc13`, with -92.9% (active).
Regarding `COC1=CC(=O)C[C@@H](C)[C@]12Oc1c(Cl)c(OC)cc(OC)c1C2=O`, the growth was 92.1%.
For `O=C1CCc2c(sc3[nH]c(=S)n(-c4ccc(OC(F)(F)F)cc4)c(=O)c23)C1`, the growth was 21.6%.
With `COc1cc(C(=O)/C=C/c2c(-c3ccc(F)cc3)nc3sc(C)cn23)cc(OC)c1OC`, the growth was 32.9%.
Same read-out and setting: in the case of `Cc1nn(-c2ccccc2)c(Oc2ccc(Cl)cc2)c1/C=N\N=c1/sc2ccccc2n1C` it was 86.9%.
With `COC(=O)c1ccc(C2Nc3ccc(S(=O)(=O)Nc4ccc(C)c(C)c4)cc3C3OCCC23)cc1` (stereo unspecified), the growth was 71.5%.
In the case of `CCCCCCCCn1ccc2cc(NC(=O)Cn3cc(CN4CCCC4)nn3)ccc21`, the growth is -35.5% (active).
For the molecule `O=S(=O)(Nc1cccc(Cl)c1)c1ccc(-c2cnc(C3CC3)o2)cc1`, the growth was 22.9%.
As to `COc1ccc(-c2nc(SC(C)C)nc(NNC(N)=S)c2C#N)cc1`, the growth was 52.8%.
`Cc1cc(NCc2cc(Nc3ccnc4cc(Cl)ccc34)ccc2F)nc(N2CCN(C)CC2)n1`: the growth is -28.2% (active).
In the case of `Cc1ccc2nc(C)c(-c3nnc(SCc4ccc(C#N)cc4)o3)n2c1`, the growth was 95.3%.
Still for that read-out and setting: then `CCN1C(=O)N(CC)C2Nn3c(s/c(=C\c4ccc(Cl)cc4Cl)c3=O)=NC21` (stereo unspecified), with 26.3%; and `C[n+]1cc2cc(C(N)=O)[nH]c3c(=N)c(Cl)c(N)c1c23`, with 62.2%; and `CCc1ccccc1-n1c(-c2ccc(Cl)cc2)cc(-c2ccc(Cl)cc2)c(C#N)c1=O`, with 84.9%.
`Cc1ccc2nc(NC(=O)CSc3nc(-c4ccccc4)c(C#N)c(=O)n3Cc3ccccc3)sc2c1`: the growth was 87.8%.
As for `COc1ccc(C2=Nc3c(N)ncnc3NC(c3ccc4c(c3)OCO4)C2)cc1` (stereo unspecified), the growth was 94.3%.
For the molecule `Clc1ccc(-c2c3ccc(=[N+]4CCCCC4)cc-3oc3cc(N4CCCCC4)ccc23)cc1`, the growth is -79.6% (active).
For `CCCCN(CCCC)CC(C)(C)C(O)c1ccc(OC)c2ccccc12` (stereo unspecified), the growth was 50.3%.
`C(=N\Nc1ncc(-c2cc3cc4c(cc3o2)OCO4)s1)/c1ccco1`: the growth is 37%.
With `O=C(c1ccccc1)c1c(/C=C/c2ccccc2)nc2ccccc2c1/C=C/c1ccc(Br)cc1`, the growth was 95.9%.
Regarding `Cc1cc(NCc2cc(Nc3ccnc4cc(Cl)ccc34)ccc2F)nc(N2CCN(c3ccccc3)CC2)n1`, the growth was 10.5%.
On the same count and under the same terms, in the case of `O=[N+]([O-])c1ccc(N2c3ccncc3Sc3ccncc32)cc1` it was 93.4%.
As for `COc1cc(C2CC(=O)Nc3c2c(C)nn3-c2nc3ccccc3[nH]2)c(OC)c(OC)c1OC` (stereo unspecified), the growth is 42%.
`Cc1c2c(c(C)c3c1oc1cc(O)ccc13)C(=O)N(CCN1CCCCC1)C2=O`: the growth was 86.4%.
Consider `COCN1CCC2N(COC)CCC3N(COC)CCC1N23` (stereo unspecified), for which the growth was 102%.
Take `Cc1cc(C)c(-c2c(C)cc(C)cc2CBr)c(CBr)c1`: the growth was 73%.

For another assay, the system named is PC-3 prostate. The description is as above. To be noted: 10 µM unless noted.
As to `COC(=O)[C@]12CC[C@@H](C)[C@H](C)[C@@H]1C1=CC[C@@H]3[C@@]4(C)C(C=O)=C[C@@](C)(COC(C)=O)[C@@H]4[C@H](O)C[C@@]3(C)[C@]1(C)CC2`, the growth is 8.44% (active).
Take `CCc1c2c(nc3ccc(OC(=O)OCc4ccc(B5OC(C)(C)C(C)(C)O5)cc4)cc13)-c1cc3c(c(=O)n1C2)COC(=O)[C@]3(O)CC`: the growth is 14.9%.
Regarding `N#Cc1c(N2CCNCC2)nc2sc3cc(Cl)c(Cl)cc3n2c1=N`, the growth was 94.2%.
In the case of `Cc1ccc(/C=C/c2c(C(=O)/C=C/c3ccc(C(F)(F)F)cc3)c(C)nc3ccccc23)cc1`, the growth is -43.8% (active).
Turning to `COc1ccc2c(c1)[nH]c(=O)c1c3cccnc3cn21`, the growth was 22%.
Take `COc1ccc2c(c1)C(=O)/C(=C/c1cccc(OCC(=O)Nc3nc(C)c(C)s3)c1)O2`: the growth is -85.4% (active).
In the case of `COc1cccc(-c2nn(-c3ccccc3)cc2-c2ccnc(NCCNC(=O)c3ccccc3)c2)c1`, the growth was 37.7%.
Same read-out and setting: then `COC(=O)/C=C1\S/C(=N\NS(=O)(=O)c2ccc(C)cc2)N(c2ccccc2)C1=O`, with 96.4%.
In the case of `Cc1ccc(-c2cc3c(cc2O)C2CCCCC2(N2CCOCC2)O3)cc1` (stereo unspecified), the growth was 75.3%.
Take `CCOc1ccccc1-c1cc(-c2cccs2)c(C#N)c(=O)[nH]1`: the growth was 84.5%.
On the same count and under the same terms, then `N#Cc1nc(C#N)c(Sc2ccccc2)c(Sc2ccccc2)c1Sc1ccccc1`, with 21.5%.
On the same count and under the same terms, then `CCN1CCN(c2cc(C)nc(NCc3cc(Nc4ccnc5cc(Cl)ccc45)ccc3F)n2)CC1`, with 57.6%; and `Cn1ccc2c(c1=O)C(=O)c1nccc3c1c-2nc1ccccc13`, with -44.8% (active); and `COC1=CC(=O)C[C@@H](C)[C@]12Oc1c(Cl)c(OC)cc(OC)c1C2=O`, with 87.5%.
Consider `O=C1CCc2c(sc3[nH]c(=S)n(-c4ccc(OC(F)(F)F)cc4)c(=O)c23)C1`, for which the growth was 16.1%.
On to `COc1cc(C(=O)/C=C/c2c(-c3ccc(F)cc3)nc3sc(C)cn23)cc(OC)c1OC`, for which the growth was 10.7%.
On the same count and under the same terms, then `Cc1nn(-c2ccccc2)c(Oc2ccc(Cl)cc2)c1/C=N\N=c1/sc2ccccc2n1C`, with 62.3%.
As to `COC(=O)c1ccc(C2Nc3ccc(S(=O)(=O)Nc4ccc(C)c(C)c4)cc3C3OCCC23)cc1` (stereo unspecified), the growth was 82.4%.
On to `CCCCCCCCn1ccc2cc(NC(=O)Cn3cc(CN4CCCC4)nn3)ccc21`, for which the growth is 64.9%.
Still for that read-out and setting: in the case of `O=S(=O)(Nc1cccc(Cl)c1)c1ccc(-c2cnc(C3CC3)o2)cc1` it was 26.3%; in that of `COc1ccc(-c2nc(SC(C)C)nc(NNC(N)=S)c2C#N)cc1`, 55.6%.
For `Cc1cc(NCc2cc(Nc3ccnc4cc(Cl)ccc34)ccc2F)nc(N2CCN(C)CC2)n1`, the growth is 21.5%.
For `Cc1ccc2nc(C)c(-c3nnc(SCc4ccc(C#N)cc4)o3)n2c1`, the growth is 109%.
For `CCN1C(=O)N(CC)C2Nn3c(s/c(=C\c4ccc(Cl)cc4Cl)c3=O)=NC21` (stereo unspecified), the growth is 33.6%.
With `C[n+]1cc2cc(C(N)=O)[nH]c3c(=N)c(Cl)c(N)c1c23`, the growth was 48.4%.
For the molecule `CCc1ccccc1-n1c(-c2ccc(Cl)cc2)cc(-c2ccc(Cl)cc2)c(C#N)c1=O`, the growth is 76.4%.
On the same count and under the same terms, in the case of `Cc1ccc2nc(NC(=O)CSc3nc(-c4ccccc4)c(C#N)c(=O)n3Cc3ccccc3)sc2c1` it was 71.9%.
As to `COc1ccc(C2=Nc3c(N)ncnc3NC(c3ccc4c(c3)OCO4)C2)cc1` (stereo unspecified), the growth was 77.2%.
Consider `Clc1ccc(-c2c3ccc(=[N+]4CCCCC4)cc-3oc3cc(N4CCCCC4)ccc23)cc1`, for which the growth is -71.2% (active).
With `CCCCN(CCCC)CC(C)(C)C(O)c1ccc(OC)c2ccccc12` (stereo unspecified), the growth was 29.5%.
For `C(=N\Nc1ncc(-c2cc3cc4c(cc3o2)OCO4)s1)/c1ccco1`, the growth is 33.6%.
On the same count and under the same terms, in the case of `O=C(c1ccccc1)c1c(/C=C/c2ccccc2)nc2ccccc2c1/C=C/c1ccc(Br)cc1` it was 90.2%; in that of `Cc1cc(NCc2cc(Nc3ccnc4cc(Cl)ccc34)ccc2F)nc(N2CCN(c3ccccc3)CC2)n1`, 42.7%.
In the case of `O=[N+]([O-])c1ccc(N2c3ccncc3Sc3ccncc32)cc1`, the growth is 88.1%.
In the case of `COc1cc(C2CC(=O)Nc3c2c(C)nn3-c2nc3ccccc3[nH]2)c(OC)c(OC)c1OC` (stereo unspecified), the growth was 51.9%.
Still for that read-out and setting: in the case of `Cc1c2c(c(C)c3c1oc1cc(O)ccc13)C(=O)N(CCN1CCCCC1)C2=O` it was 83.8%.
For the molecule `COCN1CCC2N(COC)CCC3N(COC)CCC1N23` (stereo unspecified), the growth was 102%.
The same measure, in the same setting: then `Cc1cc(C)c(-c2c(C)cc(C)cc2CBr)c(CBr)c1`, with 78.4%.
